A selection: hits, their analogues and other compounds. The true share with any hit is near 3.4%.
PP5 inh: inhibitors of human protein phosphatase 5 (PP5). hit rate 0.18% among 320,000. inhibition, % at 6.7 µM. purified PP5c, OMFP substrate fluorescence. AID 1987;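 active means inhibition above the campaign's mean inhibition across all tested compounds plus 3 SD, cut at about 9.5% in these data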
Target sequence (P53041 whole entry, looked up): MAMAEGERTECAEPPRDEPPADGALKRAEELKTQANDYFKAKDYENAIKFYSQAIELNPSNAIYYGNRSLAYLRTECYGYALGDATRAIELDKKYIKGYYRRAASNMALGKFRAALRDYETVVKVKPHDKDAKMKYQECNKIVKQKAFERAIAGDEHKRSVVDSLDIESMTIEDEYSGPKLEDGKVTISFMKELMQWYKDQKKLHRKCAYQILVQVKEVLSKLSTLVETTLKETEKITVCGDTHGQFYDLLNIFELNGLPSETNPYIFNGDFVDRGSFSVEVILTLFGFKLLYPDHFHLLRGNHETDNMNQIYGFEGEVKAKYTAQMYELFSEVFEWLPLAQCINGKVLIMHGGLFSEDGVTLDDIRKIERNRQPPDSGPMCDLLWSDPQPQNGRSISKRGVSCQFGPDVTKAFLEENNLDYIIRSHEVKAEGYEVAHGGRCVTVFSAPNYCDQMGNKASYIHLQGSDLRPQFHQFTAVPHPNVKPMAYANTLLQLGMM
PAFAH2 FP inh: PAFAH2 (human) inhibition; Q99487; recombinant PAFAH2, FP-rhodamine activity probe, fluorescence polarization; inhibition, % at 3.39 µM; hit rate 0.99% among 340,000;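 active means inhibition above the mean over all tested compounds plus 3 SD, cut at about 30% in these data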;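 further: inhibitors block probe labeling of enzyme so polarization drops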
pPAFAH inh: inhibitors of human plasma PAF acetylhydrolase (pPAFAH). Q13093. recombinant pPAFAH, FP-rhodamine probe fluorescence polarization. inhibition, % at 3.39 µM. hit rate 1.5% among 330,000. AID 463082;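 active means inhibition above the mean inhibition across the screen plus 3 SD, cut at about 25% in these data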;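 further: inhibitors block binding of the rhodamine activity-based probe so polarization drops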
PAFAH1B3 FP inh: inhibitors of human PAFAH1B3. Q15102. recombinant PAFAH1B3, FP-rhodamine probe, fluorescence polarization. inhibition, % at 3.39 µM. hit rate 0.28% among 340,000;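 active means inhibition above the screen-wide average of all tested compounds plus 3 SD, cut at about 25% in these data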
PP1 counter: blocks human PP1-alpha phosphatase, a PP5 counter-screen; inhibition, % at 6.7 µM; P62136; hit rate 0.9% among 320,000; purified PP1alpha, OMFP fluorescence; AID 2235;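 active means inhibition above the mean inhibition of all tested compounds plus 3 SD, computed separately for each screening campaign, cut at about 15% in these data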
PAFAH1B2 FP inh: inhibitors of human PAFAH1B2; recombinant PAFAH1B2, FP-rhodamine activity probe, fluorescence polarization; P68402; inhibition, % at 3.39 µM; hit rate 1.2% among 340,000;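 active means inhibition above the mean of all tested compounds plus 3 SD, cut at about 24% in these data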
PAFAH2 confirm: PAFAH2 (human) inhibition, confirmed; shares compounds with PAFAH2 FP inh; recombinant PAFAH2, FP-rhodamine activity probe, fluorescence polarization; inhibition, % at 3.39 µM; hit rate 65% among 2,300; AID 493030;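 active means mean inhibition over three repeats above a set limit taken from the earlier primary screen, cut at about 30% in these data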;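 further: inhibitor blocks binding of rhodamine activity probe so polarization falls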
Hits are given with their value; n = inactive; x = no result given.

SMILES	PP5 inh	PAFAH2 FP inh	pPAFAH inh	PAFAH1B3 FP inh	PP1 counter	PAFAH1B2 FP inh	PAFAH2 confirm
CC1(C)Cc2noc(N)c2C(C)(C)N1OC(=O)c1ccccc1	n	n	n	n	n	n	x
O=C(NC1CCN(Cc2ccccc2)CC1)C1CCN(S(=O)(=O)c2cccc([N+](=O)[O-])c2)CC1	n	n	n	n	n	n	x
O=C(OCC(=O)c1ccc(Cl)s1)c1ccc(CO)cc1	n	61	n	n	n	n	51
N#Cc1ccccc1NC(=O)C(=O)NCC1CCCN1S(=O)(=O)c1cccs1 (stereo not drawn)	n	n	n	n	n	n	x
O=C(COC(=O)CCc1ccccc1)Nc1cc([N+](=O)[O-])ccc1F	n	n	n	n	n	n	x
Cc1[nH]c2ccccc2c1N=Nc1cccc(C(=O)O)c1	n	n	n	n	n	n	x
CC(C)(C)SC(=O)CC1NS(=O)(=O)OCC1NC(=O)OCC(Cl)(Cl)Cl (stereo not drawn)	n	49	n	n	n	n	34
N#Cc1ccccc1NC(=O)COC(=O)c1ccc2c(c1)OCCO2	n	73	n	n	n	n	69
Cc1ccc(/C=N/Nc2nncc(-c3ccccc3)n2)o1	n	x	n	x	n	x	x
Cc1ccc(C)n1-c1sccc1C(=O)O	x	46	x	n	x	n	n
O=C(COC(=O)C1CC1)Nc1ncc(Cl)cc1Cl	n	30	n	n	n	n	n
COc1ccc(/C(C)=N/Nc2ccc(C(=O)O)cc2)c(OC)c1	n	n	n	n	n	n	x
CCOc1ccc(/C=N/N2CCN(Cc3ccccc3)CC2)cc1	n	n	n	n	n	n	x
O=C(NCCN1CCOCC1)c1cc2ccccc2[nH]1	n	n	n	n	n	n	x
CNC(=O)COC(=O)c1ccc(-c2nc3ccccc3s2)s1	n	n	n	n	n	n	x
COc1ccc(-c2cc(C(=O)Nc3cc(C)on3)no2)cc1OC	n	61.8	n	n	n	n	n
O=C(COC(=O)C12CC3CC(CC(O)(C3)C1)C2)Nc1ccc(Cl)c(S(=O)(=O)N2CCOCC2)c1	x	48	n	n	x	n	n
Cc1ccc(C(=O)OCC(=O)NCc2cccs2)c(C)c1	n	32	n	n	n	n	n
O=C(NNC(=O)C12CC3CC(CC(C3)C1)C2)c1ccccn1	n	36.7	n	n	n	n	n
O=C(COC(=O)c1cc(S(=O)(=O)N2CCOCC2)ccc1O)Nc1cc(S(=O)(=O)N2CCCC2)ccc1Cl	n	77	n	n	n	n	76
CCOC(=O)C1=C(COC(=O)c2cccc(Cl)c2)NC(=O)NC1C (stereo not drawn)	n	n	n	n	n	n	x
O=C(OCC(=O)C12CC3CC(CC(C3)C1)C2)c1ccc(CO)cc1	n	80	n	n	n	n	83
Cc1ccc2nc(-c3ccc(Br)o3)oc(=O)c2c1	n	66	n	n	n	n	66
Cc1cc(C)c(S(=O)(=O)N2CCC(C(=O)NCc3ccncc3)CC2)c(C)c1	n	101.3	n	n	n	n	n
CCc1ccccc1OCC(=O)Nc1cc(S(=O)(=O)N2CCOCC2)ccc1N1CCCCC1	x	n	x	n	x	n	x
SMILES	PP5 inh	PAFAH2 FP inh	pPAFAH inh	PAFAH1B3 FP inh	PP1 counter	PAFAH1B2 FP inh	PAFAH2 confirm
CCCn1c2c(c(O)c(C(=O)Nc3ncccc3C)c1=O)CCCC2	n	n	n	n	n	n	x
O=C(CCC(=O)c1ccc(Cl)cc1)NCc1ccccc1	n	n	n	n	n	n	x
O=C1CC(c2ccc(Cl)cc2)c2c(O)cc(O)cc2O1 (stereo not drawn)	n	n	n	n	n	n	x
COc1ccc(/C=C/c2nc3ccccc3c(=O)o2)cc1	n	62.2	n	n	n	n	57.5
O=C(Cn1c(=O)sc2ccccc21)Nc1ccc(O)cc1	n	31	n	n	n	n	n
Cc1cc(C)c(S(=O)(=O)N2CCCC(C(=O)NCc3ccncc3)C2)c(C)c1 (stereo not drawn)	n	n	n	n	n	n	x
O=C(Nc1cccc(-c2csc(Nc3cccc(C(F)(F)F)c3)n2)c1)c1cc([N+](=O)[O-])cc(C(F)(F)F)c1	n	30.4	n	n	n	n	n
O=C(O)CCCN1C(=O)/C(=C\C(Cl)=C\c2ccccc2)SC1=S	x	61	x	n	x	n	n
Cc1nc2cc(N3CCN(C)CC3)c(NC(=O)Cc3ccccc3)cc2c(=O)n1Cc1ccccc1	n	42	n	n	n	n	n
O=C1CCCN1C(=O)COc1ccccc1[N+](=O)[O-]	n	30.1	n	n	n	n	n

Screens (PubChem)
